Assay outcomes deposited in PubChem BioAssay by National Center for Advancing Translational Sciences (NCATS).
KB-3-1 tox: kills parental KB-3-1 adenocarcinoma cells | KB-3-1 viability, CellTiter-Glo ATP luminescence, 72 h | Potency, µM (series often up to 46.1 µM), hits mostly cytotoxic | hit rate 1.4% among 400,000 | AID 1347075; also: % is scaled to controls: 0 for no effect and ±100 for the full control effect; nearly all actives have a fitted effect of over 60% in size
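Multi-concentration cytotoxicity screen in KB-3-1 cells grown in DMEM lacking phenol red with 10% FBS. After 72 h at 37 °C with compound, ATP-dependent luminescence was recorded.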
SW480 rerep: inducers of DNA re-replication in SW480 colon cancer cells. SW480 DNA re-replication, Hoechst DNA content imaging, 48 h. Potency, µM (highest dose often 46.1 µM), for inactives: at the top dose re-replication activation, hits mostly activators. hit rate 1.8% among 340,000; also: % of control where 0% means no effect; nearly all actives have a fitted effect of over 55% in size
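First, 250 cells per well were seeded. Next, compound or vehicle (23 nL) was pinned in, plates sat 48 hr at 37 C. Finally Hoechst was added for 40 min before fluorescence scanning.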
KB-V1 MDR tox: kills drug-selected multidrug resistant KB-V1 cells; KB-V1 MDR cells viability, CellTiter-Glo, 72 h; Potency, µM (titrated, usually from 46.1 µM), hits mostly cytotoxic; hit rate 3.4% among 400,000; also: % is scaled to controls: 0 for no effect and ±100 for the full control effect; nearly all actives have a fitted effect of over 60% in size
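Drug-selected KB-V1 cells, grown in DMEM lacking phenol red with 10% FBS, receive compound titrations; after three days at 37 degrees C, surviving cell ATP is quantified by CellTiter-Glo luminescence and responses normalized and curve-fitted.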
HT1080NT lethal: kills 2HG-producing HT-1080-NT fibrosarcoma cells | HT-1080-NT fibrosarcoma viability, CellTiter-Glo ATP luminescence, 48 h | Potency, µM (highest dose often 46.1 µM), without a hit: at the highest dose activity, negative = less viability, most hits filed as cytotoxic | hit rate 1.6% among 360,000 | AID 686970;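 also: NT is the 2HG producing partner of a matched IDH1 knockdown line; 0% = DMSO-treated cells and -100% = media-only wells without cells; nearly all actives have a fitted effect of over 55% in size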
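Viability of the 2HG-overproducing fibrosarcoma line after 48 hours of compound exposure at 37 degrees C was determined by luminescence with CellTiter-Glo, and concentration-effect curves were then fitted and categorized.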
HT1080 IDH1KD tx: toxicity to HT-1080 IDH1 knockdown cells (counter line); Potency, µM (series often up to 46.1 µM), without a hit: at the highest dose activity, negative = toxicity, hits mostly cytotoxic; AID 686971; hit rate 2% among 360,000; HT-1080 IDH1 knockdown viability, ATP luminescence, 48 h;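 also: 0% = DMSO wells and -100% = cell-free medium wells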
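In this qHTS, HT-1080 cells depleted of IDH1 are exposed for 48 h at 37 °C to compound titrations. Toxicity is scored from CellTiter-Glo luminescence, with DMSO as full viability and medium alone as none.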
MCF10A rerep: induces DNA re-replication in MCF 10a normal breast cells. MCF 10A DNA re-replication, Hoechst nuclear intensity, 48 h. AID 624296. hit rate 2.9% among 350,000. Potency, µM (top dose mostly 46.1 µM), inactives show at the top dose activity, positive = re-replication, usual class: activators; also: % of control where 0% means no effect; nearly all actives have a fitted effect of over 50% in size
Numbers without * were called inactive; i = inactive; ? = inconclusive; . = not tested or not shown; [ ] = remark or other dose. Compounds with a hit are over-represented: about 7.9% of the library has one in this group of screens. Calls follow the shape of the dose curve; as a rule, active = well fitted curve in the direction sought with a large enough effect; inconclusive = small, poorly fitted or top-dose-only effect, or another doubt; inactive = no such curve, though single readings can be large; an effect the other way counts as inactive or inconclusive. Potency is read from the fitted curve at half-maximal effect.

SMILES	KB-3-1 tox	SW480 rerep	KB-V1 MDR tox	HT1080NT lethal	HT1080 IDH1KD tx	MCF10A rerep
COC(=O)c1ccc(CN2C(=O)NC(Cc3c[nH]c4ccccc34)C2=O)cc1 (centres undefined)	i	-3%	18µM*	-16%	-7%	0%
O=C(NCc1ccccc1)c1ccc2c(=O)[nH]c3c(C(=O)NCC4CCCO4)sc(=S)n3c2c1 (centres undefined)	?	-14%	i	-4%	0%	-10%
Cc1ccc2nc(N3CCN(C(=O)CCCC(=O)O)CC3)nc(-c3ccccc3)c2c1	i	3%	i	-3%	0%	?
COc1ccc(-c2csc3ncnc(N4CCN(c5ccccc5O)CC4)c23)cc1	i	17%	i	1%	-5%	?
Brc1cccc(OCCN2CCc3ccccc3C2)c1	i	-21%	i	-23%	-4%	10%
COc1ccccc1CNC(=O)C1CCN(c2nn3c(=O)cc(C)nc3s2)CC1	i	.	i	.	.	.
COC(=O)/C(=C/c1cn(C(C)=O)c2ccccc12)[N+](=O)[O-]	i	-7%	i	-21%	-2%	1%
COc1ccc(-n2c(-c3cccc(F)c3)nc3c(cnn3-c3ccc(C)cc3)c2=O)cc1	i	.	?	.	.	.
COC(=O)c1ccc(NC(=O)c2cccc(N3C(=O)C4C5C=CC(C6CC56)C4C3=O)c2)cc1 (centres undefined)	?	-2%	?	-2%	-1%	16µM*
C=CC[C@@H](CC(=O)N[C@@H](CO)Cc1ccccc1)C(=O)NC[C@H](OC(=O)[C@@H](CC=C)Cc1ccc(F)cc1)c1ccccc1	?	2%	i	?	23µM*	?
Cc1ccc(S(=O)(=O)CCSC(=N)N)cc1	i	6.5µM*	i	?	?	18µM*
CN(C)CCOc1ccc2c(c1)C(=O)C(=Cc1ncc([N+](=O)[O-])n1C)C2	?	.	3.7µM*	23µM*	6.5µM*	.
Cc1cccc(N2CCN(C(=O)Cn3nc(C)c4sc5ccccc5c4c3=O)CC2)c1C	i	.	i	.	.	.
NC1=NC(=O)S/C1=C\c1ccc(F)cc1	i	-1%	i	23µM*	?	6%
OCCN1CCN(c2nc(-c3ccccc3)c3cc(Br)ccc3n2)CC1	i	21µM*	i	?	23µM*	18µM*
C=CC(=O)Nc1cccc(Oc2ccnc(Nc3ccc(N4CCN(C)CC4)cc3)n2)c1	?	?	i	-24%	-19%	18µM*
Oc1c(C(Nc2cccc(C(F)(F)F)c2)c2cccnc2)ccc2cccnc12 (centres undefined)	i	?	i	-15%	?	?
COc1ccccc1-c1ccc(/C=C2/C=C(C)OC2=O)o1	i	?	i	4%	9%	21µM*
CC1=C(n2nnc3ccccc32)C(c2ccccc2)C(C#N)=C(N)O1 (centres undefined)	i	1%	i	6%	5%	5%
COc1ccc(-c2cc(C(C)=O)c(C)n2CCC(=O)Nc2ccc(C(F)(F)F)cc2)cc1	?	.	i	.	.	.
CC(C)NC(=O)CN1C(=O)CCn2nc(-c3cn(C)c4ccccc34)cc21	i	.	i	.	.	.
Cc1nc([N+](=O)[O-])cn1CC(O)c1ccc2c(c1)OCCCO2 (centres undefined)	i	.	i	.	.	.
COc1cc2c(cc1OC)C(c1ccco1)CC(=O)N2 (centres undefined)	i	-22%	i	0%	-3%	-1%
c1ccc(-n2nnnc2Sc2ncnc3sc4c(c23)CCCC4)cc1	i	?	i	7%	-1%	21µM*
COc1cc(OC)cc(C(=O)Nc2nnc(NC(=S)Nc3ccccc3)s2)c1	i	9%	i	-9%	-15%	10µM*
SMILES	KB-3-1 tox	SW480 rerep	KB-V1 MDR tox	HT1080NT lethal	HT1080 IDH1KD tx	MCF10A rerep
O=C(COc1coc(CN2CCN(c3ccc(F)cc3)CC2)cc1=O)NC1CCCCC1	?	-1%	4.1µM*	-1%	-11%	8%
Cc1cc(C)n(-c2ccc(C(=O)NCC(c3ccco3)N3CCCC3)cc2)n1 (centres undefined)	i	?	i	-6%[9.24 µM]	-2%	?
COc1ccc(C(=O)Nn2c(SCC(=O)NCc3ccco3)nc3ccccc3c2=O)cc1	?	-2%	?	?	?	1%
Clc1ncnc2c1oc1ccccc12	?	30%	i	-20%	-13%	7%
Cc1cccc(NC(=O)c2ccc3nc(CCc4ccccc4)oc3c2)c1C	i	.	i	.	.	.
O=C(CCn1cnc2ccccc21)N/N=C/c1ccccc1O	?	8.2µM*	i	?	?	?
Cc1cccc2cc(CN(Cc3nnnn3C3CCCCC3)C3CCCC3)c3nnnn3c12	?	0%	21µM*	16%	9%	17%
Cc1cccc(-c2c3c(=O)n(C)c(=O)n(C)c3cn2C2CCCCC2)c1	i	4%	16µM*	-12%	-1%	?
Cc1ccc(S(=O)(=O)NC(=O)C2(C)CCN2C(=O)c2cccc(F)c2)cc1 (centres undefined)	i	.	i	23%	0%	.
CCOC(=O)CSC1=NC(=O)CS1	i	?	i	-2%	-2%	21µM*
CCOC(=O)c1sc(NC(=O)C(C)Sc2nc(-c3ccccc3)cc(C(F)(F)F)n2)c(C(=O)OC)c1C (centres undefined)	i	.	i	.	.	.
O=C1OC(/C(=C\Nc2cc(Cl)ccc2O)[N+](=O)[O-])c2ccccc21 (centres undefined)	i	?	i	?	?	15µM*
O=C(O)CCSc1nc2ccccc2n1-c1ccccc1	i	-9%	i	?	?	-1%
CCOc1ccccc1NC(=O)Nc1ccc(Cl)cc1	23µM*	?	23µM*	-10%	-2%	20%
CC1(C)Cc2c(sc3nc[nH]c(=O)c23)CO1	i	5.2µM*	i	15%	2%	-10%
COc1ccc2cc(CNCCOCCOCCNCc3ccc4cc(OC)ccc4c3)ccc2c1	7.3µM*	23%	9.2µM*	?	16µM*	7.3µM*
Nc1[nH]c(C(=O)c2ccc(Br)cc2)c(-c2ccc(Br)cc2)c1C(=O)NCCc1c[nH]c2ccccc12	?	.	21µM*	?	?	.
COc1ccc(OC)c(NC(=O)CSc2nc3n[nH]c(C)c3c(=N)n2-c2cccc(Cl)c2C)c1	?	7%	?	-18%	23µM*	27%
COC(=O)c1sccc1-c1ccc(C(=O)Nc2cccc(Cl)c2)o1	i	6%	16µM*	-6%	-7%	?
O=C(CSC1=Nc2ccccc2C2=NC(Cc3ccccc3)C(=O)N12)Nc1cccc(Cl)c1 (centres undefined)	i	.	i	.	.	.
Cn1c(-c2ccccc2)cnc1NCc1ccc(F)cc1	i	-3%	i	3%	3%	2%
OCCCNc1ncnc2c1ncn2[C@H]1CN(Cc2cccs2)C[C@@H](CO)O1	i	.	i	1%	8%	.
Cc1nc(-c2ccccc2)sc1-c1ccc(SCC(=O)NCc2ccccc2Cl)nn1	i	.	i	.	.	.
CCN(CC)CCn1c(NCc2nc3ccccc3n2Cc2ccccc2)nc2ccccc21	i	?	i	?	11µM*	23µM*
COc1ccc([N+](=O)[O-])cc1NC(=O)C(C)Sc1ccc(C)cc1 (centres undefined)	?	6%	i	11%	8%	11%
